Assay results: the supplement of paper PMC10849652
About 8,800 targets were measured; listed, in parts, are those with a hit and a random draw of the rest. About 0.5% of all pairs of compound and target were hits. Values without a mark were called inactive.

Assays:
Assay in all cases: log2 fold change, soluble protein after heating vs DMSO (PISA); higher = thermal stabilisation; K562 lysate, 10 uM; active = over 0.2 and 3.5 SD of the protein, either way, in both replicates (recomputed)
[1] = compound: Cc1cn(-c2cc(NC(=O)c3ccc(C)c(Nc4nccc(-c5cccnc5)n4)c3)cc(C(F)(F)F)c2)cn1 [nilotinib]
Outline: (§1)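 Pellets of K562 cells were dounce-homogenised in PBS pH 7.4 with 1 mM MgCl2, and the crude extract was held at 1 mg/mL protein for a 30 min treatment with 10 μM compound. Aliquots were heated for 3 min over 48°C-58°C and pooled before NP-40 was added to 0.5% at 4°C. The supernatant from 21,000xg for 90 min was quantified by TMTpro 16plex LC-MS/MS with channel sums equalised. Values are reported from duplicates as log-two fold change in thermal stability relative to solvent controls.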

[2] = compound: Cc1nc(Nc2n[nH]c3c2CN(C(=O)N[C@H](CN(C)C)c2ccccc2)C3(C)C)c2sccc2n1
Outline: as §1

[3] = compound: Cc1nc(Nc2ncc(C(=O)Nc3c(C)cccc3Cl)s2)cc(N2CCN(CCO)CC2)n1 [dasatinib]
Outline: as §1

[4] = compound: Cc1ncc(-c2ccnc(Nc3ccc(S(C)(=O)=O)cc3)n2)n1C(C)C
Outline: as §1

[5] = compound: Cn1cc(-c2ccc3c(c2)CCN3C(=O)Cc2cccc(C(F)(F)F)c2)c2c(N)ncnc21
Outline: as §1

[6] = compound: Cn1cc(CNCC2CCN(c3ncc(C(=O)NO)cn3)CC2)c2ccccc21 [quisinostat]
Outline: as §1

[7] = compound: Cn1cncc1[C@@](N)(c1ccc(Cl)cc1)c1ccc2c(c1)c(-c1cccc(Cl)c1)cc(=O)n2C [tipifarnib]
Outline: as §1

[8] = compound: NC(=O)Nc1cc(-c2cccc(F)c2)sc1C(=O)N[C@H]1CCCNC1
Outline: as §1

[9] = compound: NC(=O)c1cnc(N[C@@H]2CCCC[C@@H]2N)nc1Nc1cccc(-n2nccn2)c1
Outline: as §1

[10] = compound: NC1(c2ccc(-c3nc4ccn5c(=O)[nH]nc5c4cc3-c3ccccc3)cc2)CCC1
Outline: as §1

[11] = compound: NCC(=O)Nc1ccc(-n2nc(C(F)(F)F)cc2-c2ccc3c(ccc4ccccc43)c2)cc1
Outline: as §1

[12] = compound: O=C(CCCCCCC(=O)Nc1ccccc1)NO [vorinostat]
Outline: as §1

[13] = compound: O=C(O)c1ccc2c(c1)nc(Nc1cccc(Cl)c1)c1ccncc12 [silmitasertib]
Outline: as §1

[14] = compound: O=C1NC(=O)C(c2cnc3ccccn23)=C1c1cn2c3c(cc(F)cc13)CN(C(=O)N1CCCCC1)CC2
Outline: as §1

[15] = compound: c1cn2cc(-c3ccc4cn[nH]c4c3)nc(Nc3ccc(N4CCOCC4)cc3)c2n1 [entospletinib]
Outline: as §1

Chain of UniProt O14641 (O14641 whole entry, looked up): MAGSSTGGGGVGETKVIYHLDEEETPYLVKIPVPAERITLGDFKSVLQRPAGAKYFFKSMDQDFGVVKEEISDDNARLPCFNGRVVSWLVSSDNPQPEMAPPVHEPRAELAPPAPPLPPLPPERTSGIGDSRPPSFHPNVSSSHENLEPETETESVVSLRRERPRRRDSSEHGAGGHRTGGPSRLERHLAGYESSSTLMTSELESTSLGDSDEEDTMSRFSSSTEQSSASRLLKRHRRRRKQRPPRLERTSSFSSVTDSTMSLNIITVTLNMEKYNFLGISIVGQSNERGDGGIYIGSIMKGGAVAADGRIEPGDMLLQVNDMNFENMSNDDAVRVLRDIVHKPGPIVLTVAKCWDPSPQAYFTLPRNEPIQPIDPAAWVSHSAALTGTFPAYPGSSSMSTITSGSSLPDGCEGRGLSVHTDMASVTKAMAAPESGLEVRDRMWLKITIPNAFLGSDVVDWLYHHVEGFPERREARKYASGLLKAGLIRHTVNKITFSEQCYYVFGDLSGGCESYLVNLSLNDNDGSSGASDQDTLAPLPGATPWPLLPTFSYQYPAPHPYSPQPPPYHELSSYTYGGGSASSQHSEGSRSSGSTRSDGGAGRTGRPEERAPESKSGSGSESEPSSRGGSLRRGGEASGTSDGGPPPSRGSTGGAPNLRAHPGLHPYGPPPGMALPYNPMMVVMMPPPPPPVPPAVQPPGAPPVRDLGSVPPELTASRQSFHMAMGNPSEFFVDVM
Chain of UniProt P48507 (P48507 whole entry, looked up): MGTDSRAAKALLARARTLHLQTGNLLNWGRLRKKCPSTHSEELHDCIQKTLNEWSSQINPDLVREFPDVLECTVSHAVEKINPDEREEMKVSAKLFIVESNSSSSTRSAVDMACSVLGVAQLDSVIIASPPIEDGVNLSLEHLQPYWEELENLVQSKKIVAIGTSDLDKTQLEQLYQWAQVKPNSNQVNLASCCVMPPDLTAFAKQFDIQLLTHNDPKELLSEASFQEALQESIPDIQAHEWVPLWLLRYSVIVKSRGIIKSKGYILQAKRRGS
Chain of UniProt Q8NFI3 (Q8NFI3 whole entry, looked up): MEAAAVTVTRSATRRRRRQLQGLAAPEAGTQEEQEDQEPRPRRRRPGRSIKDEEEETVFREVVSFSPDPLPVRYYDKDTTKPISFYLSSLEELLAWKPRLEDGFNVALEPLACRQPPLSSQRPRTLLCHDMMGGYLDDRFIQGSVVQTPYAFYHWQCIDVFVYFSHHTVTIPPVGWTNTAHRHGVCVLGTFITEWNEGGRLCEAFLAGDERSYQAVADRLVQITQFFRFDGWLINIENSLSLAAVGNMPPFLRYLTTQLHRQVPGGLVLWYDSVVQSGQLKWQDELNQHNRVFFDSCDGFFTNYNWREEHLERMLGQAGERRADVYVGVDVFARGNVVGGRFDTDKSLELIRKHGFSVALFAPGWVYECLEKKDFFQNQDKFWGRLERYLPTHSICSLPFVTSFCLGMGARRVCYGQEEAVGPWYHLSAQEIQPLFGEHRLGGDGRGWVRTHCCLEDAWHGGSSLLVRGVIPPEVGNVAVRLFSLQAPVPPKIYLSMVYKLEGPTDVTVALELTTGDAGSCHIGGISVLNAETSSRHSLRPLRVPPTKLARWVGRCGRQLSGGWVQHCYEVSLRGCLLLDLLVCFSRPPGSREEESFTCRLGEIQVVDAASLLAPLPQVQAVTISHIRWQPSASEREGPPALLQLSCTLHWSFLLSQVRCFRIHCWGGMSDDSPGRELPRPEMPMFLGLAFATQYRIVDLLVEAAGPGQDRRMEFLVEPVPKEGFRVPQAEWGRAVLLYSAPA
Chain of UniProt P02792 (P02792 whole entry, looked up): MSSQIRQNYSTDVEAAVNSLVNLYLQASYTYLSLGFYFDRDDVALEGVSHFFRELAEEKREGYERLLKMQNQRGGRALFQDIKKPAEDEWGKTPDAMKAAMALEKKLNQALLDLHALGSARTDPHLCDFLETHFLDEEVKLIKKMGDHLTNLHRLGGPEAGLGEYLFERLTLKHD
Chain of UniProt O94905 (O94905 whole entry, looked up): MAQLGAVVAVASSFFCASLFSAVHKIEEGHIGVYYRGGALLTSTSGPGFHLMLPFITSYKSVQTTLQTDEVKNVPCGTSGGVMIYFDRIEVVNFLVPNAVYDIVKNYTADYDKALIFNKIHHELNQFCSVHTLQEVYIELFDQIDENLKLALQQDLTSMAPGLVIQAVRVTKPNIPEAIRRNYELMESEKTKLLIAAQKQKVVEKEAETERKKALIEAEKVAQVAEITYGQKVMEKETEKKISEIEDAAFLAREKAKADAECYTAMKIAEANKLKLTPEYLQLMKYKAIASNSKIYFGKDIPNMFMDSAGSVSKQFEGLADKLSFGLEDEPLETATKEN
Chain of UniProt Q09472 (Q09472 whole entry, looked up): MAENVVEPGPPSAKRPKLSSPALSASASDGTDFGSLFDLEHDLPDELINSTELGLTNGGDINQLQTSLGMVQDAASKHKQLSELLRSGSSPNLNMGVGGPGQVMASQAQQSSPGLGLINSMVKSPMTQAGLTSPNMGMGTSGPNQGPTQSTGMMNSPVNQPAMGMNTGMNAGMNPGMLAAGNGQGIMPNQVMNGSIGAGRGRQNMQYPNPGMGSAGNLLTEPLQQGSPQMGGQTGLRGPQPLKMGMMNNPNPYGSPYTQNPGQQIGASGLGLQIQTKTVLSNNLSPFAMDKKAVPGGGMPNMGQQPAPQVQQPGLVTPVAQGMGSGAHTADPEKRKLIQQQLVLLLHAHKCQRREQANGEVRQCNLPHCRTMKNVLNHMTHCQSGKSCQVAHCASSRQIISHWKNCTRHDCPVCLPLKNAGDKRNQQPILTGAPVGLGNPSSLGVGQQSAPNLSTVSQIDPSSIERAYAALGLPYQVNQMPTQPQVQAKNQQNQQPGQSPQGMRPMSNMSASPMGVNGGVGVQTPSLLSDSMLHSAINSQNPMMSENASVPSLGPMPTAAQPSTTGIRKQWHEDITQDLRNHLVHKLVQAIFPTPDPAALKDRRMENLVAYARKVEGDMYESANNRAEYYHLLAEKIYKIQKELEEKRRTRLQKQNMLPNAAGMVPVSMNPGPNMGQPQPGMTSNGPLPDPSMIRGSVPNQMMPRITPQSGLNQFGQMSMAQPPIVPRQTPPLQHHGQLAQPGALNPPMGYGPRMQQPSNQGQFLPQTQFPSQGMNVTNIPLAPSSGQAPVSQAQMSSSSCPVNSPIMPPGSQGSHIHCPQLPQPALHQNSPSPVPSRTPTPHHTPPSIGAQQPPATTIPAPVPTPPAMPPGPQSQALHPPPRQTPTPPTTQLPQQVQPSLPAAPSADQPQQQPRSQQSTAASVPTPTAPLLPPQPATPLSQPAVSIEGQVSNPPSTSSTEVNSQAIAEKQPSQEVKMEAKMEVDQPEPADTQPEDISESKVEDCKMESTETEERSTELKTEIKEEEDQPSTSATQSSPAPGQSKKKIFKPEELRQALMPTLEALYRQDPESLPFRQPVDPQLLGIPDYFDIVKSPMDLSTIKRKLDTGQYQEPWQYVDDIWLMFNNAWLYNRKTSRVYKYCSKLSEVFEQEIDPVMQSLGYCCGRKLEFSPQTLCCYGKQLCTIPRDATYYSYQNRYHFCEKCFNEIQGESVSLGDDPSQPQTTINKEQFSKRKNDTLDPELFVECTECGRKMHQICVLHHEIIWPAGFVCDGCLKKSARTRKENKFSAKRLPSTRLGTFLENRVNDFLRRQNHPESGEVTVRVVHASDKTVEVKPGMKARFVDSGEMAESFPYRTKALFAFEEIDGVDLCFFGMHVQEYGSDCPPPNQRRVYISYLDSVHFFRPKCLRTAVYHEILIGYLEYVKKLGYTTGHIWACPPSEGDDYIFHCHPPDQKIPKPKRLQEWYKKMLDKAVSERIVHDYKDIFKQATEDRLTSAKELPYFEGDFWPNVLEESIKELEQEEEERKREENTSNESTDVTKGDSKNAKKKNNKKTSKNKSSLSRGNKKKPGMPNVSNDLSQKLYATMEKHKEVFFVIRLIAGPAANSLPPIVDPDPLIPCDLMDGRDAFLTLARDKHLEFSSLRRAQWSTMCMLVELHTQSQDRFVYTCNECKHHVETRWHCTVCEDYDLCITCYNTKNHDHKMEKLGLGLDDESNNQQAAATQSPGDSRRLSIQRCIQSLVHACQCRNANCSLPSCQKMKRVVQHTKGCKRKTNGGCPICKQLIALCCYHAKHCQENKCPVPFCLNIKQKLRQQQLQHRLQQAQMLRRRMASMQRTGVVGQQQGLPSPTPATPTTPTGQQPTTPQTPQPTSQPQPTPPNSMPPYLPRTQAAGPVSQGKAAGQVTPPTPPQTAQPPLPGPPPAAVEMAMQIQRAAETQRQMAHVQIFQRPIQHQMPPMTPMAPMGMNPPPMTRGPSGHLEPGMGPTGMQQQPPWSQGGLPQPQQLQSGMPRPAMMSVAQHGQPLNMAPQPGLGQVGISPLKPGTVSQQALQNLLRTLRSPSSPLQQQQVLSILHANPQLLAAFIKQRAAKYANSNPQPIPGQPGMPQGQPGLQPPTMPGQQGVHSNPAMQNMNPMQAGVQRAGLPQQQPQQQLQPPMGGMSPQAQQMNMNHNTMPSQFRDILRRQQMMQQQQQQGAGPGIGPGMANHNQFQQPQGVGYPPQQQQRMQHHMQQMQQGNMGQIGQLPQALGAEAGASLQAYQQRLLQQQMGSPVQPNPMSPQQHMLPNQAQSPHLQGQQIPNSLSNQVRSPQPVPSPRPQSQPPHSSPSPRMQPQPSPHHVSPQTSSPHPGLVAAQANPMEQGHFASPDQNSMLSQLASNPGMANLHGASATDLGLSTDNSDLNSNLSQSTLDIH
Chain of UniProt P54852 (P54852 whole entry, looked up): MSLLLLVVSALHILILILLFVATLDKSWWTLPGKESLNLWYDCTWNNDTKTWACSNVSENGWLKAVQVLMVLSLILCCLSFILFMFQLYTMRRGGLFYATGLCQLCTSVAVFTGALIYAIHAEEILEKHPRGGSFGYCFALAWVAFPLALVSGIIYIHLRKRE
Chain of UniProt Q9NPA8 (Q9NPA8 whole entry, looked up): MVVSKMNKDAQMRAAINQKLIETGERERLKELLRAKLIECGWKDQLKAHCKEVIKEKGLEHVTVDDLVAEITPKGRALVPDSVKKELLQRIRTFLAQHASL

Row | Target | log2 fold change [1] | log2 fold change [2] | log2 fold change [3] | log2 fold change [4] | log2 fold change [5] | log2 fold change [6] | log2 fold change [7] | log2 fold change [8] | log2 fold change [9] | log2 fold change [10] | log2 fold change [11] | log2 fold change [12] | log2 fold change [13] | log2 fold change [14] | log2 fold change [15]
1 | ENGASE (UniProt Q8NFI3) | 0.02 | -0.083 | 0.029 | -0.034 | 0.028 | 0.009 | 0.043 | -0.04 | 0.011 | -0.025 | -0.01 | -0.337 (active) | 0.05 | -0.013 | -0.004
2 | DTWD1 (UniProt Q8N5C7) | 0.007 | -0.039 | -0.034 | 0.01 | -0.02 | -0.067 | -0.007 | 0.002 | -0.008 | 0.049 | 0.059 | -0.27 (active) | -0.022 | -0.028 | 0.036
3 | GCLM (UniProt P48507) | -0.03 | 0.016 | -0.033 | 0.013 | 0.027 | 0.016 | 0.007 | 0 | -0.005 | -0.005 | 0.007 | -0.277 (active) | -0.013 | 0.032 | 0.021
4 | ESPL1 (UniProt Q14674) | -0.013 | 0.006 | 0.044 | 0.054 | 0.02 | 0.066 | -0.024 | 0.021 | -0.014 | -0.055 | 0.027 | -0.21 | 0.098 | 0.057 | -0.066
5 | EXOC1 (UniProt Q9NV70) | -0.005 | 0.013 | -0.067 | 0.013 | 0.097 | 0.024 | 0.005 | 0.024 | 0.012 | -0.032 | -0.019 | -0.45 (active) | 0.075 | -0.019 | 0.019
6 | EP300 (UniProt Q09472) | 0.036 | 0.037 | -0.028 | 0.081 | 0.007 | 0.03 | -0.043 | 0.036 | 0.023 | 0.046 | 0.018 | -0.338 (active) | 0.06 | 0.015 | -0.005
7 | FNTB (UniProt P49356) | -0.005 | 0.016 | 0.018 | -0.04 | -0.022 | -0.002 | 0.239 (active) | 0.003 | -0.011 | -0.027 | 0.03 | 0.03 | -0.018 | -0.032 | -0.048
8 | EMP3 (UniProt P54852) | 0.007 | 0.094 | -0.046 | 0.02 | -0.046 | -0.144 | 0.031 | 0.013 | -0.035 | -0.008 | 0.013 | -0.022 | -0.05 | -0.014 | 0.144
9 | EPB41, A0A2R8Y6D0 | -0.033 | 0.312 | 0.091 | -0.044 | -0.021 | -0.017 | -0.055 | 0.043 | -0.042 | -0.054 | 0.082 | 0.094 | 0.037 | -0.08 | 0.016
10 | EIF2B5 (UniProt Q13144) | -0.004 | 0.037 | -0.015 | 0.008 | 0.01 | -0.002 | -0.006 | 0.038 | -0.01 | -0.011 | 0.013 | -0.227 (active) | -0.009 | -0.029 | 0.013
11 | FOXK1 (UniProt P85037) | -0.006 | -0.014 | -0.065 | -0.038 | 0.004 | -0.031 | -0.042 | -0.002 | -0.011 | 0.007 | 0.022 | -0.414 (active) | -0.026 | -0.048 | 0.038
12 | FOXJ3 (UniProt Q9UPW0) | 0.156 | -0.053 | -0.013 | -0.008 | -0.063 | -0.055 | -0.017 | 0.042 | 0.017 | -0.115 | -0.016 | -0.24 (active) | 0.114 | 0.019 | 0.022
13 | FAM76B (UniProt Q5HYJ3) | -0.044 | 0.019 | 0.093 | -0.004 | 0.005 | -0.028 | -0.019 | -0.032 | -0.026 | -0.07 | -0.018 | 0.026 | 0 | 0.012 | -0.014
14 | ENY2 (UniProt Q9NPA8) | -0.054 | -0.002 | 0.045 | 0.007 | 0.033 | -0.03 | 0.085 | -0.03 | -0.022 | -0.007 | -0.066 | 0.118 | -0.032 | 0.016 | -0.018
15 | ERI1 (UniProt Q8IV48) | 0.004 | -0.008 | -0.012 | 0.035 | 0.041 | -0.019 | 0.043 | 0.08 | -0.019 | 0.058 | -0.001 | -0.221 (active) | -0.035 | -0.017 | 0.041
16 | ELF2 (UniProt Q15723) | 0.032 | -0.007 | -0.105 | 0.065 | 0.068 | 0.026 | -0.043 | -0.035 | -0.02 | 0.032 | 0.03 | -0.25 | 0 | -0.011 | -0.03
17 | DVL2 (UniProt O14641) | -0.03 | -0.003 | -0.114 | 0.027 | -0.063 | -0.13 | -0.027 | 0.102 | 0.236 | -0.097 | -0.056 | 0.33 (active) | 0.049 | 0.078 | -0.015
18 | GABPB1 (UniProt Q06547) | -0.008 | 0.012 | -0.051 | -0.023 | 0.05 | -0.036 | 0.007 | 0.031 | 0.05 | 0.033 | 0 | -0.299 (active) | 0.008 | -0.052 | -0.004
19 | ERLIN2 (UniProt O94905) | -0.009 | 0.001 | -0.013 | -0.019 | 0.03 | 0.021 | 0.012 | -0.038 | 0.012 | -0.01 | -0.012 | 0.032 | 0.019 | -0.005 | 0.016
20 | FTL (UniProt P02792) | -0.039 | 0.035 | -0.03 | -0.038 | -0.012 | 0.043 | 0.017 | 0.091 | 0.009 | 0.06 | -0.064 | 0.018 | 0.057 | 0.011 | -0.151
21 | FKBP8 isoform 2 (UniProt Q14318) | -0.019 | -0.055 | -0.056 | 0.014 | 0.011 | -0.21 | -0.005 | 0.067 | 0.02 | 0.005 | 0.024 | -0.219 (active) | 0.001 | -0.028 | 0.018
